The values that follow come from PubChem BioAssay (Tox21).

Inconclusive results are not listed. A call without a number means that no potency is given here. A number with no mark means an inactive call. The source made the active and inactive calls. Calls follow the shape of the dose curve; as a rule, active = well fitted cell-killing curve with a large enough effect in the repeat runs; inconclusive = weak or mixed curves, or effect the other way; inactive = flat fitted curve, though single readings scatter.
Potency is read from the fitted curve at half-maximal effect.

A short description of the test: qHTS assay to identify small molecule agonists of the constitutive androstane receptor (CAR) signaling pathway - cell viability counter screen (AID 1224836). Also: nearly all actives have a fitted effect of over 45% in size. As to conditions: HepG2-CYP2B6-hCAR viability, CellTiter-Fluor, 23 h, PK11195 added to every well; series mostly up to 92.4 µM. Put shortly:
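23 h treatment, 37 C, 5% CO2. Cell line: HepG2 stably expressing hCAR with a CYP2B6-2.2kb construct. Co-treatment: PK11195, 0.75 uM final. Read-out: CellTiter-Fluor fluorescence intensity.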
In the case of `CN(C)C(=O)NC1(c2ccccc2)CCN(CC[C@@]2(c3ccc(F)c(F)c3)CN(C(=O)c3ccccc3)CCO2)CC1`, the Potency result is “inactive”.
On the same count and under the same terms, the entry for `O=C(O)C1(C(=O)O)CCC1.[NH2-].[NH2-].[Pt+2]` is “inactive”; for `CC/C=C\CCOC(=O)CC` it is “inactive”.
Still for that read-out and setting: to `C=C(C)C(=O)OCCO` belongs “inactive”; to `CCOc1ccc(O)cc1`, “inactive”; to `Cn1c(=O)cc(Oc2ccc(F)cc2F)c2cnc(NCC(C)(C)O)nc21`, “inactive”.
As for `CCOc1ccc(N=Nc2ccc(/C=C/c3ccc(N=Nc4ccc(OCC)cc4)cc3S(=O)(=O)O)c(S(=O)(=O)O)c2)cc1`, the Potency is 24 µM (active).
Same read-out and setting: the entry for `CCCCCCCCCCCc1ccccc1` is “inactive”; for `Nc1ccc(S(=O)(=O)Nc2ccccc2)cc1` it is “inactive”.
Take `C=CC(=O)OCCOc1ccccc1`: the Potency entry was “inactive”.
Still for that read-out and setting: to `C/C=C/C=C/CO` belongs “inactive”; to `CCCCCCCCCCCCCCOS(=O)(=O)O`, “inactive”.
Still for that read-out and setting: the entry for `O=S(=O)(Oc1ccc(Cl)cc1)c1ccccc1` is “inactive”.
Still for that read-out and setting: the entry for `CCCCO` is “inactive”.
As to `CC(=O)[O][Al]`, the Potency result is “inactive”.
`CC(=O)c1ccc2c(c1)N(CCCN1CCC(CCO)CC1)c1ccccc1S2`: the Potency entry was “inactive”.
Regarding `CN1CCN(C(c2ccccc2)c2ccccc2)CC1`, the Potency entry was “inactive”.
Same read-out and setting: to `OC(C#CCN1CCCC1)(c1ccccc1)c1ccccc1` belongs “inactive”; to `Cc1cccc(Nc2ccccc2)c1`, “inactive”.
Same read-out and setting: to `Cc1ccc(C(=O)Oc2ccc(C(O)CNC(C)(C)C)cc2OC(=O)c2ccc(C)cc2)cc1` (stereo not drawn) belongs “inactive”; to `Nc1cc(C(=O)O)c(O)c(S(=O)(=O)O)c1`, “inactive”; to `CC(=O)OC[C@H]1O[C@@H](n2ncc(=O)[nH]c2=O)[C@H](OC(C)=O)[C@@H]1OC(C)=O`, “inactive”.
As to `Cc1[nH]c(C)c(Cl)c(=O)c1Cl`, the viability change, negative = cytotoxic was 3.99% [at 19 µM].
As to `CN1C[C@H]2c3ccccc3Oc3ccc(Cl)cc3[C@@H]2C1`, the Potency result was “inactive”.
On the same count and under the same terms, the entry for `CCCCC(CC)CN1C(=O)C2C3C=CC(C3)C2C1=O` (stereo not drawn) is “inactive”.
Same read-out and setting: to `O=C1OC(=O)C2C3C=CC(C3)C12` (stereo not drawn) belongs “inactive”; to `CC(=O)NO`, “inactive”; to `O=CC1CC=CCC1` (stereo not drawn), “inactive”.
Same read-out and setting: to `CN(Cc1ccc(C(C)(C)C)cc1)Cc1cccc2ccccc12` belongs “inactive”; to `CC(C)Cc1ccc(C(C)C(=O)OCc2ccccn2)cc1` (stereo not drawn), “inactive”.
For the compound `CCCCC/C=C\C/C=C\CCCCCCCC(=O)NC(C)c1ccccc1` (stereo not drawn), the Potency entry is “inactive”.
Still for that read-out and setting: to `O=[N+]([O-])c1ccc2[nH]ncc2c1` belongs “inactive”.
As to `NCC(=O)CCC(=O)O`, the Potency result is “inactive”.
